# Measurements from PubChem BioAssay (NCATS).
# Records with an inconclusive call do not appear. A call without a number means that no potency is given here. Active and inactive are the calls of the source. Unless noted, calls follow the shape of the dose curve; as a rule, active = well fitted curve in the direction sought with a large enough effect; inconclusive = small, poorly fitted or top-dose-only effect, or another doubt; inactive = no such curve, though single readings can be large; an effect the other way counts as inactive or inconclusive.
# Legend:
# [1] = target: Mitogen-activated protein kinase 10 (Mus musculus) (UniProt Q61831); experiment: JNK3 AlphaScreen Assay (AID 530; active = well fitted curve in either direction with a large enough effect, not every such curve was filed as active;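 also: kinase came from lysate of stimulated human HepG2 cells; signal reports phosphorylation of biotinylated GST-cJun 1-79 at Ser73 with 10 µM ATP; series mostly up to about 57 µM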)
# Method in brief: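 Compound titrations were preincubated 15 minutes at room temperature with substrate, antibody and pre-activated JNK3-containing HepG2 lysate. Reactions were started with 10 uM ATP and stopped with EDTA-containing bead buffer for AlphaScreen detection.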
# [2] = target: Cytochrome P450 3A4 (Homo sapiens) (UniProt P08684); experiment: qHTS Assay for Inhibitors and Substrates of Cytochrome P450 3A4 (AID 884); also: nearly all actives have a fitted effect of over 50% in size; also: potency is read from the fitted curve at half-maximal effect
# Chain of Cytochrome P450 3A4 (Homo sapiens) (P08684 whole entry, looked up): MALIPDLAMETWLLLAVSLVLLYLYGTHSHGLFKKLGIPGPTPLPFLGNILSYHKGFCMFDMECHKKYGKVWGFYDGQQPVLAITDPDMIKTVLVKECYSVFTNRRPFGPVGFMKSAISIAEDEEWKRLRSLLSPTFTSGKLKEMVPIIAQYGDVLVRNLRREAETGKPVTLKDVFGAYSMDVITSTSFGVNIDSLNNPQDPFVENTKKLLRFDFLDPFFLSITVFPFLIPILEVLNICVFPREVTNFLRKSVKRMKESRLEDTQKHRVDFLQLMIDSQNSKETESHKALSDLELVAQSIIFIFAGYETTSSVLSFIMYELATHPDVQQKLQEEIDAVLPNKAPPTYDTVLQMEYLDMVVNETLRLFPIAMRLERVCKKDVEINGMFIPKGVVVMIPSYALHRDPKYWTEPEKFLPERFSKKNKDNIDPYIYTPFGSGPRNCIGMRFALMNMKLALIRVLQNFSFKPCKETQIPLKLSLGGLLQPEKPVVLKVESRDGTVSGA
# Method in brief: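 20 nM human CYP3A4 with 25 uM Luciferin-PPXE (at KM) in 200 mM KPO4, preincubated 10 min with compound; NADPH regeneration started a 60 min RT reaction. Luciferin detected by luminescence, normalized to 57 uM ketoconazole as full inhibition.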
# [3] = target: Cytochrome P450 3A4 (Homo sapiens) (UniProt P08684); experiment: qHTS Assay for Activators of Cytochrome P450 3A4 (AID 885); also: nearly all actives have a fitted effect of over 65% in size
# Method in brief: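 Quantitative HTS format: compounds preincubated with 20nM human CYP3A4 and Luciferin-PPXE substrate at KM, reaction started by NADPH regeneration, stopped after 60 min, luciferase luminescence read 20 min later.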
Structure (SMILES),outcome [1],Potency [2],Potency [3]
CNC(=O)[C@]1(C)C[C@H]1[C@H](NC(=O)[C@]1(C)C[C@H]1[C@H](NC(=O)OCc1ccccc1)c1ccccc1)c1ccccc1,inactive,15.8 µM (active),inactive
CN1[C@H](Cc2ccccc2)C=C[C@]1(C)C(=O)NCC1CC1,inactive,inactive,
CNC(=O)C1(C)C=CCN1C(=O)c1ccccc1 (configuration not stated),inactive,inactive,
COC(=O)c1ccc(C(NC(=O)OCc2ccccc2)/C(F)=C/[C@@H](C)C(=O)Nc2ccc(OC)cc2)cc1 (some centres not stated),inactive,2 µM (active),
CC(=O)N1[C@H](C)C=C[C@]1(Cc1ccccc1)C(=O)NCc1ccc(C)o1,inactive,5.01 µM (active),inactive
Cc1nc(NCCO)c2nc(-c3ccccc3)n(CCN(C)C)c2n1,inactive,inactive,
CC(Cc1ccccc1)C(=O)NCC1CC1 (configuration not stated),inactive,inactive,
COC(=O)c1ccc(C(NC(=O)OCc2ccccc2)/C(=C/[C@@H](C)C(=O)N(C)Cc2cccnc2)c2cccnc2)cc1 (some centres not stated),inactive,0.631 µM (active),
CNC(=O)[C@@]1(Cc2ccccc2)C=C[C@@H](C)N1C(C)=O,inactive,inactive,
COC(=O)[C@@]1(C)C=C[C@@H](Cc2ccccc2)N1C,inactive,12.6 µM (active),
COC(=O)c1ccc(C(NC(=O)OCc2ccccc2)/C(F)=C/[C@@H](C)C(=O)N[C@@H](CO)Cc2ccccc2)cc1 (some centres not stated),inactive,7.94 µM (active),inactive
COC(=O)[C@@H]1C[C@@]1(C)[C@@H](NC(=O)OCc1ccccc1)c1ccccc1,inactive,25.1 µM (active),
